Experimental data reported in PubChem BioAssay.
The source made the active and inactive calls. Unless noted, no rule for the calls is given here.

Key:
[1] = compound effects on lung adenocarcinoma cell viability – A549, calcein-AM fluorescence, 48 h, basal, profiling panel (AID 1162); details: higher = more signal; also: test concentration not given here
[2] = compound effects on differentiated 3T3-L1 adipocyte viability – cell-based, 3T3-L1 adipocytes, calcein-AM fluorescence, 48 h, basal, profiling panel (AID 1163); details: 3T3-L1 adipocytes viability, higher = more signal; also: test concentration not given here
[3] = compound effects on hepatocellular carcinoma cell viability – HepG2, calcein-AM fluorescence, 48 h, basal, profiling panel (AID 1164); details: higher = more signal; also: test concentration not given here
[4] = compound effects on multiple myeloma cell viability – MM1S, calcein-AM fluorescence, 48 h, basal, profiling panel (AID 1165); details: higher = more signal;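 also: viability of MM1S multiple myeloma cells under basal unstimulated conditions; test concentration not given here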
[5] = calcein-AM signal in unstimulated myeloma cells – cell-based, calcein-AM fluorescence, 48 h, PK04 Diversity Set, profiling panel (AID 1166); details: RPMI8226 myeloma viability, higher = more signal;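 also: cells grown under basal conditions without added stimulus; test concentration not given here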
[6] = JC-1 mitochondrial signal, unstimulated HepG2 cells – cell-based, JC-1 fluorescence, 24 h, 100 nL compound, profiling panel (AID 1167); details: HepG2 mitochondrial potential, higher = more signal; also: test concentration not given here
[7] = JC-1 mitochondrial signal, unstimulated adipocytes – cell-based, JC-1 fluorescence, 3T3-L1 adipocytes, 24 h, 100 nL compound, profiling panel (AID 1168); details: JC-1 mitochondrial fluorescence, higher = more signal, called active from +8 up or from −8 down; also: test concentration not given here
[8] = JC-1 mitochondrial signal, unstimulated myeloma cells – cell-based, JC-1 fluorescence, RPMI8226, 24 h, 100 nL compound, profiling panel (AID 1169); details: JC-1 mitochondrial potential fluorescence, higher = more signal; also: test concentration not given here
[9] = JC-1 mitochondrial signal, unstimulated MM1S myeloma – cell-based, JC-1 fluorescence, 24 h, 100 nL compound, profiling panel (AID 1170); details: MM1S mitochondrial potential, higher = more signal; also: test concentration not given here
[10] = resazurin metabolic signal in A549 cells – cell-based, resazurin fluorescence, 24 h, PK04 Diversity Set, profiling panel (AID 1171); details: A549 viability, higher = more signal, called active from +8 up or from −8 down; also: test concentration not given here
[11] = resazurin metabolic signal in HepG2 cells – cell-based, resazurin fluorescence, 24 h, PK04 Diversity Set, profiling panel (AID 1172); details: HepG2 viability, higher = more signal; also: test concentration not given here
[12] = budding yeast growth changes without added modifier – OD600, strain BY4716, 24 h, basal condition, primary screen (AID 1173); details: S. cerevisiae BY4716 growth, OD600, 24 h; higher = more signal, called active from +8 up or from −8 down
[13] = viability profiling in MM1S myeloma cells – cell-based, resazurin fluorescence, basal, 24 h, PK04 Diversity Set, profiling panel (AID 1174); details: higher = more signal, called active from +8 up or from −8 down; also: test concentration not given here
[14] = molecular target: Dihydroorotate dehydrogenase (quinone), mitochondrial (Plasmodium falciparum (isolate 3D7)) (UniProt Q08210); experiment: inhibition of P. falciparum DHODH – biochemical, C-terminal His tag, absorbance 600 nm, primary screen (AID 1175); details: PfDHODH enzyme, DCIP absorbance 600 nm; higher = more signal, called active from +8 up or from −8 down;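 also: recombinant parasite enzyme with a five histidine tag at its C terminus; test concentration not given here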
Sequence of Dihydroorotate dehydrogenase (quinone), mitochondrial (Plasmodium falciparum (isolate 3D7)) (Q08210 whole entry, looked up): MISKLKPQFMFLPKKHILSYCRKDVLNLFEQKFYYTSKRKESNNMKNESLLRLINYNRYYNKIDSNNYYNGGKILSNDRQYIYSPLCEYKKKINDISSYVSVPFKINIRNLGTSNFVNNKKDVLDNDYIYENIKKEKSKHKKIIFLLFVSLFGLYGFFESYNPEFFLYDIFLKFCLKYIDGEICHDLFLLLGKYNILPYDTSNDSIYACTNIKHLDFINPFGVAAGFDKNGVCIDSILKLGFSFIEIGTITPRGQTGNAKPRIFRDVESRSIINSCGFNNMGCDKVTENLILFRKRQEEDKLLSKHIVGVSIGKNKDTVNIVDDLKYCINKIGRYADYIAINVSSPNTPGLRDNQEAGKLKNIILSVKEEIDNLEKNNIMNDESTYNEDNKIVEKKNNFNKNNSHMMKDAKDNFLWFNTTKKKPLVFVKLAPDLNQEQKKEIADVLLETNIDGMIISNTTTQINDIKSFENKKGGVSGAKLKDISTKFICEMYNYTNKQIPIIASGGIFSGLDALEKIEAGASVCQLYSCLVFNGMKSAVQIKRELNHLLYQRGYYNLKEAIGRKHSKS

[15] = inhibition of PAO1 biofilm formation – strain PAO1, LB-PBS medium, absorbance 600 nm, primary screen (AID 1176); also: test concentration not given here; details: P. aeruginosa PAO1 growth/biofilm, A600, 12 h; higher = more signal
[16] = growth modulation of vineyard yeast isolate – strain RM11-1a, OD600, basal, 24 h, primary screen (AID 1177);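 also: cultures grown under basal conditions with no added stressor; test concentration not given here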; details: S. cerevisiae RM11-1a growth, OD600, 24 h; higher = more signal, called active from +8 up or from −8 down
[17] = growth of efflux-deficient E. coli DRC39 – strain DRC39, OD650, 24 h, E. coli filamentation inducers, primary screen (AID 1178);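 also: growth measured as culture turbidity by optical density at 650 nm; test concentration not given here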; details: E. coli DRC39 acrAB, higher = more signal, called active from +8 up or from −8 down
[18] = growth of efflux-deficient E. coli DRC39 – strain DRC39, OD650, 48 h, E. coli filamentation inducers, primary screen (AID 1179);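 also: screen aims at cell division blockers that make cells filament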; details: E. coli DRC39 delta-acrAB growth, higher = more signal, called active from +8 up or from −8 down
[19] = viability profiling in RPMI8226 myeloma cells – cell-based, resazurin fluorescence, basal, 24 h, PK04 Diversity Set, profiling panel (AID 1180); details: higher = more signal;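 also: RPMI8826 multiple myeloma cell line at 5000 cells per well; test concentration not given here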
[20] = molecular target: E3 ubiquitin-protein ligase XIAP (Homo sapiens) (UniProt P98170); experiment: small molecules binding XIAP protein – biophysical, small-molecule microarray, fluorescence 635 nm, primary screen (AID 1181); details: higher = more signal;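 also: score merges 667 nm emission and signal to noise over triplicate slides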
Sequence of E3 ubiquitin-protein ligase XIAP (Homo sapiens) (P98170 whole entry, looked up): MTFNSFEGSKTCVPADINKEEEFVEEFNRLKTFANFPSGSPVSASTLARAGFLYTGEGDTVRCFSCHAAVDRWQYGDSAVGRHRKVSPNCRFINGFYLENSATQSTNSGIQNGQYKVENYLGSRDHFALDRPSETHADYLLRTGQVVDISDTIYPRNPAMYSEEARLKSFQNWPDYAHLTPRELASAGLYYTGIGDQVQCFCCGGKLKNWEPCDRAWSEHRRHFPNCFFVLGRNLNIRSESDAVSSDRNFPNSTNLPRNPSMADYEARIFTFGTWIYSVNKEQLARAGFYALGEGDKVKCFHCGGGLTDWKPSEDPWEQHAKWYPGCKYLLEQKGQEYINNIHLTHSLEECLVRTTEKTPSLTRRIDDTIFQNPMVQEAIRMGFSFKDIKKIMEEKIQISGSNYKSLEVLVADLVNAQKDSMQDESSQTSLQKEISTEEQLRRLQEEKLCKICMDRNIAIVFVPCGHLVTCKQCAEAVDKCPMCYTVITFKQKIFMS

SMILES	z-score [1]	z-score [2]	z-score [3]	z-score [4]	z-score [5]	z-score [6]	z-score [7]	z-score [8]	z-score [9]	z-score [10]	z-score [11]	z-score [12]	z-score [13]	composite z-score [14]	z-score [15]	z-score [16]	z-score [17]	z-score [18]	z-score [19]	composite z-score [20]
COCCOC(=O)N1C(=O)[C@@]2(c3cc(C#CCCO)ccc31)[C@H](c1ccccc1OCCO)N1[C@H](c3ccccc3)[C@H](c3ccccc3)OC(=O)[C@H]1[C@@H]2C(=O)Nc1nc2ccccc2s1	0.148	-0.676	0.169	-1.11	-0.813	-3.28	-0.192 (inactive)	-0.417	-0.998	0.854 (inactive)	1.03	1.13 (inactive)	-0.125 (inactive)	-0.26 (inactive)	2.51 (inactive)	1.79 (inactive)	-0.233 (inactive)	-0.324 (inactive)	-0.411	-0.115
CCOC(=O)C1=CC[C@@H](c2ccccc2C(F)(F)F)N(S(=O)(=O)c2ccc(C)cc2)[C@H]1c1ccc(C#N)cc1	-0.711	-0.842	-0.326	-0.509	-0.214	-1.02	-0.544 (inactive)	0.801	-0.81	-0.035 (inactive)	-0.0666	1.02 (inactive)	-1.39 (inactive)	-0.0408 (inactive)	1.01 (inactive)	-0.171 (inactive)	-0.534 (inactive)	0.312 (inactive)	-0.823	-0.0172
COc1ccccc1CN1C(=O)c2ccccc2[C@](Cc2ccccc2I)(C(=O)NCC(F)(F)F)[C@@H]1c1ccc(CO)cc1	-0.698	0.95	-0.568	-2.39	-4.25	0.349	-1.39 (inactive)	-0.68	-0.176	0.12 (inactive)	-0.569	-1.28 (inactive)	-0.142 (inactive)	-0.673 (inactive)	0.457 (inactive)	0.648 (inactive)	-0.496 (inactive)	-0.613 (inactive)	0.17	0.0264
COc1ccc(C#Cc2ccc3c(c2)[C@]2(C(=O)N3)[C@H](c3ccc(O)cc3)N3[C@H](c4ccccc4)[C@H](c4ccccc4)OC(=O)[C@H]3[C@@H]2C(=O)O)cc1	-0.884	0.943	0.127	-2.24	-2.2	-3.68	-0.742 (inactive)	-0.28	-0.361	0.344 (inactive)	0.275	-1.16 (inactive)	0.504 (inactive)	-2.78 (inactive)	1.15 (inactive)	0.0708 (inactive)	0.355 (inactive)	-0.341 (inactive)	0.801	0.126
CN1C(=O)C2C=CC(C(O)c3ccc(F)cc3)N(Nc3ccccc3)C2C1=O (stereo not given)	-0.434	-1.02	-0.613	-1.82	0.196	-1.81	-0.8 (inactive)	0.663	0.431	-0.369 (inactive)	-1.05	0.544 (inactive)	-1.24 (inactive)	0.869 (inactive)	0.944 (inactive)	1.38 (inactive)	-1.03 (inactive)	-0.894 (inactive)	-1.58	0.0761
COc1ccc([Si](C)(C)[C@@H]2[C@@H](CC(=O)N(CCO)Cc3ccccc3)O[C@]3(C(=O)N(Cc4cccc(N5C(=O)c6cccc7cccc5c67)c4)c4ccccc43)[C@H]2C)cc1	-1.32	1.43	-1.12	-1.48	-3.72	0.641	2.03 (inactive)	-1.02	-1.4	-0.999 (inactive)	-0.47	-0.304 (inactive)	-1.6 (inactive)	-1.29 (inactive)	1.25 (inactive)	0.323 (inactive)	1.75 (inactive)	1.51 (inactive)	-1.27	-0.124
COC(=O)[C@@]1(Cc2ccc(F)cc2)[C@H]2c3cc(C(=O)N(C)C)n(CCc4ccc(O)c(OC)c4)c3C[C@H]2CN1C(=O)c1ccccc1	0.558	-0.306	0.364	-0.254	-0.364	-0.27	-0.763 (inactive)	-0.266	0.564	-0.905 (inactive)	-0.275	0.358 (inactive)	-0.0883 (inactive)	0.124 (inactive)	-0.263 (inactive)	0.898 (inactive)	-0.952 (inactive)	-0.574 (inactive)	0.28	-0.196
COCCOC(=O)N1C(=O)[C@@]2(c3cc(C#CCC(C(=O)OC)C(=O)OC)ccc31)[C@H](C(=O)N1CCc3cc(OC)c(OC)cc3C1)[C@H]1C(=O)O[C@H](c3ccccc3)[C@H](c3ccccc3)N1[C@@H]2c1ccc(OCCO)cc1	0.206	0.105	1.42	-0.219	0.0896	-0.781	0.512 (inactive)	-0.637	-1.28	-0.225 (inactive)	-0.679	1.63 (inactive)	-0.348 (inactive)	-1.34 (inactive)	2.39 (inactive)	2.8 (inactive)	-0.132 (inactive)	0.325 (inactive)	0.847	-0.332
COc1ccc([Si](C)(C)[C@@H]2[C@@H](CC(=O)N3Cc4ccccc4C[C@H]3CO)O[C@]3(C(=O)N(Cc4cccc(N5C(=O)c6cccc7cccc5c67)c4)c4ccccc43)[C@H]2C)cc1	-0.419	1.11	-0.553	-0.428	-1.41	-0.715	1.14 (inactive)	-0.98	-1.36	-1.28 (inactive)	-0.468	0.517 (inactive)	-1.54 (inactive)	-3.83 (inactive)	1.42 (inactive)	0.618 (inactive)	0.226 (inactive)	-0.143 (inactive)	-0.711	-0.253
C=CCNC(=O)[C@H]1[C@@H]2C(=O)O[C@@H](c3ccccc3)[C@@H](c3ccccc3)N2[C@@H](c2ccc(O)cc2)[C@]12C(=O)Nc1ccc(C#CC3(O)CCCCCC3)cc12	-0.0001	0.0111	-1.37	-1.65	-4.08	-2.86	-1.62 (inactive)	-1.25	-0.291	0.421 (inactive)	0.435	-0.989 (inactive)	-0.514 (inactive)	0.19 (inactive)	1.45 (inactive)	-0.596 (inactive)	0.186 (inactive)	-0.11 (inactive)	-0.458	-0.0622
CC(C)(C)N1CC=CC23O[C@@H]4C=CCCOC(=O)C4[C@H]2C(=O)N(CCO)[C@@H]3C1=O (stereo not given in full)	-0.708	-0.358	-0.811	0.18	0.608	-0.405	-1.46 (inactive)	0.168	-0.132	-0.693 (inactive)	0.388	0.0947 (inactive)	-0.512 (inactive)	0.427 (inactive)	0.345 (inactive)	0.451 (inactive)	-1.02 (inactive)	-1.05 (inactive)	-1.13	0.072
O=C1NC(=O)C2C1C=CC(C(O)c1c(F)cccc1Cl)N2Nc1ccc(Cl)cc1Cl (stereo not given)	-2.11	0.0772	-2.82	-3.64	-1.39	-3.44	-0.775 (inactive)	-1.06	-1.46	-2.22 (inactive)	-3.13	-14.8 (active)	-2.21 (inactive)	0.0047 (inactive)	1.44 (inactive)	-1.12 (inactive)	-0.854 (inactive)	-1.44 (inactive)	-2.2	0.482
NC(=O)NCC#Cc1ccc2c(c1)[C@]1(C(=O)N2)[C@H](C(=O)O)[C@H]2C(=O)O[C@H](c3ccccc3)[C@H](c3ccccc3)N2[C@@H]1c1ccc(OCCO)cc1	0.0179	0.359	-0.519	0.231	0.12	-2.3	-0.483 (inactive)	0.00293	0.12	0.721 (inactive)	0.626	0.0086 (inactive)	0.557 (inactive)	-0.932 (inactive)	0.545 (inactive)	-0.285 (inactive)	-0.0444 (inactive)	-0.721 (inactive)	0.547	0.361
CN(C)C(=O)[C@@]1(Cc2ccccc2CN=[N+]=[N-])N=C(c2ccc(OCCCO)cc2)O[C@H]1c1ccccc1CN=[N+]=[N-]	-0.446	-0.182	-1.29	-1.42	-3.77	1.11	-1.34 (inactive)	-1.12	-2.11	-0.67 (inactive)	-1.43	1.12 (inactive)	-2.15 (inactive)	2.07 (inactive)	1.35 (inactive)	2.07 (inactive)	0.117 (inactive)	-0.435 (inactive)	-3.29	0.172
O=C1O[C@@H](c2ccccc2)[C@@H](c2ccccc2)N2[C@@H](c3ccccc3OCCO)[C@]3(C(=O)Nc4ccc(C#CCCO)cc43)[C@@H](C(=O)N3CCCCCCC3)[C@H]12	0.22	0.251	0.717	-1.68	-4.14	0.548	0.363 (inactive)	-1.11	-1.63	-0.184 (inactive)	0.29	0.355 (inactive)	-1.91 (inactive)	-0.452 (inactive)	1.26 (inactive)	0.753 (inactive)	-0.291 (inactive)	0.321 (inactive)	-4.5	2.45
COc1ccc([Si](C)(C)[C@H]2[C@H](CCn3cc([C@H](O)c4ccccc4)nn3)O[C@@]3(C(=O)N(Cc4ccc(N5C(=O)c6cccc7cccc5c67)cc4)c4ccccc43)[C@@H]2C)cc1	0.332	-0.488	1.02	-0.702	-0.74	1.58	-0.526 (inactive)	-0.296	0.516	-1.26 (inactive)	-0.0876	0.0957 (inactive)	-1.96 (inactive)	0.468 (inactive)	1.03 (inactive)	1.26 (inactive)	1.57 (inactive)	1.45 (inactive)	-0.761	-0.031
N#Cc1ccc(C(O)C2C=CC3C(=O)N(c4ccccc4)C(=O)C3N2Nc2ccccc2)cc1 (stereo not given)	-0.26	0.744	-0.638	0.41	-0.153	-0.651	0.693 (inactive)	0.173	-0.482	-1 (inactive)	-0.888	-2.46 (inactive)	-0.697 (inactive)	-0.561 (inactive)	1.06 (inactive)	-0.433 (inactive)	0.366 (inactive)	0.0165 (inactive)	-0.196	0.0537
